Measurements: PubChem BioAssay (NCATS)
Results filed as inconclusive are left out. Active and inactive are the calls of the source. Calls come from the whole dose curve; as a rule, active = well fitted inhibition curve with a large enough effect; inconclusive = small, poorly fitted or top-dose-only effect; inactive = flat fitted curve, though single readings scatter.

Experiments:
Assay in all cases: qHTS profiling for inhibitors of Plasmodium falciparum proliferation (AID 504749); note: nearly all actives have a fitted effect of over 60% in size
Conditions in all cases: P. falciparum in erythrocytes, SYBR Green DNA, 72 h; series mostly up to 28.7 µM
[1] = tested on: 3D7
Method in brief: (§1)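 In a 72 h erythrocytic culture (37 C, humidified, 5% CO2) at 2.5% hematocrit and 0.3% starting parasitemia, compounds were tested; SYBR Green I in detergent lysis buffer stained parasite DNA overnight.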

[2] = tested on: CP185
Method in brief: as §1

[3] = tested on: CP194
Method in brief: as §1

[4] = tested on: CP201
Method in brief: as §1

[5] = tested on: CP215
Method in brief: as §1

[6] = tested on: CP238
Method in brief: as §1

[7] = tested on: CP262
Method in brief: as §1

[8] = tested on: CP265
Method in brief: as §1

[9] = tested on: CP268
Method in brief: as §1

[10] = tested on: CP269
Method in brief: as §1

[11] = tested on: CP286
Method in brief: as §1

[12] = tested on: CP297
Method in brief: as §1

[13] = tested on: CP305
Method in brief: as §1

[14] = tested on: CP315
Method in brief: as §1

[15] = tested on: CP325
Method in brief: as §1

[16] = tested on: CP329
Method in brief: as §1

[17] = tested on: DIV30
Method in brief: as §1

[18] = tested on: FAB9
Method in brief: as §1

[19] = tested on: JCK
Method in brief: as §1

[20] = tested on: PC15
Method in brief: as §1

Measured: Potency

CN1[C@H]2CC(OC(=O)[C@H](CO)c3ccccc3)C[C@H]1[C@H]1O[C@H]12 (stereo not given in full)
inactive: all assays above
